Results filed as inconclusive are left out. Calls of active or inactive are those of the source. The call rests on the fitted dose curve; in most records, active means well fitted curve in the direction sought with a large enough effect; inconclusive means small, poorly fitted or top-dose-only effect, or another doubt; inactive means no such curve, though single readings can be large; an effect the other way counts as inactive or inconclusive.
What was measured:
[1] = MultiTox-Fluor Cytotoxicity Assay - LYMP1-002 - Dead Cells (AID 960); conditions: LYMP1-002 lymphoblastoid cells, dead-cell protease fluorescence; series mostly up to 46.1 µM;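 further: cells exposed to compound for 16 h at 37 °C; nearly all actives have a fitted effect of over 60% in size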
How it was run: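 Concentration-dependent increases in membrane-leaked protease activity are quantified in LYMP1-002 cells after 16 hr treatment; values are normalized against DMSO and tetraoctylammonium bromide (15 uM) controls and AC50 derived by Hill modeling.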

[2] = MultiTox-Fluor Cytotoxicity Assay - LYMP1-003 - Dead Cells (AID 961); conditions: LYMP1-003 lymphoblastoid cells, dead-cell protease fluorescence; series mostly up to 92.2 µM;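 further: cells exposed to compound for 16 h at 37 °C; nearly all actives have a fitted effect of over 70% in size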
How it was run: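 Acute toxicity is scored as increased dead-cell protease activity in human lymphoblastoid LYMP1-003 cells after 16 h compound exposure in complete culture medium. Activity is normalized to DMSO basal and 15 uM tetraoctylammonium bromide as full response.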

[3] = MultiTox-Fluor Cytotoxicity Assay - LYMP1-003 - Live Cells (AID 962); conditions: LYMP1-003 lymphoblastoid cells, MultiTox-Fluor live-cell protease fluorescence; series mostly up to 92.2 µM;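 further: cells exposed to compound for 16 hours at 37 °C; cytotoxic hits lower the live-cell protease signal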
How it was run: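 Human lymphoblastoid line LYMP1-003 in complete culture medium, treated 16 hr with titrated compounds. Viable cells quantified via cell-permeant GF-AFC substrate fluorescence; AC50 derived by Hill fitting.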

[4] = Cell Viability - LYMP1-003 - Assay at 24 hr (AID 963); conditions: LYMP1-003 lymphoblastoid cell viability; series mostly up to 92.2 µM
How it was run: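 The lymphoblastoid line was treated with titrated compounds for 24 hours, and viable cell number estimated from luciferase-based ATP luminescence.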

[5] = Cell Viability - LYMP1-003 - Assay at 40 hr (AID 964); conditions: LYMP1-003 lymphoblastoid viability; series mostly up to 92.2 µM; further: nearly all actives have a fitted effect of over 60% in size
How it was run: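 Acute toxicity is scored as a concentration-dependent loss of intracellular ATP in LYMP1-003 cells (2500/well, complete medium) after 40 hr at 37 C, measured by CellTiter-Glo luminescence; AC50 values derive from standard Hill modelling.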

[6] = Cell Viability - LYMP2-003 (AID 965); conditions: LYMP2-003 lymphoblastoid cell viability; series mostly up to 92.2 µM;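 further: cells exposed to compounds for 24 h before reading; nearly all actives have a fitted effect of over 50% in size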
How it was run: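 qHTS, human lymphoblastoid line, 2500 cells/well, complete medium. 24 h drug, 37 C. ATP-based luminescent readout; Hill-fit AC50.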

[7] = Cell Viability - LYMP2-004 (AID 966); conditions: LYMP2-004 lymphoblastoid cell viability, qHTS; series mostly up to 92.2 µM; further: nearly all actives have a fitted effect of over 65% in size
How it was run: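 Viable-cell number estimated from ATP luminescence (CellTiter-Glo) in 2500 human lymphoblastoid cells/well after 24 hr at 37 C with compound. AC50 fitted to the standard Hill equation.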

[8] = Cell Viability - LYMP2-005 (AID 967); conditions: LYMP2-005 lymphoblastoid cell viability; series mostly up to 92.2 µM
How it was run: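 Luciferase-based ATP quantitation served as the viability measure in human lymphoblastoid LYMP2-005 cells exposed to test compounds for 24 h at 37 C in complete culture medium. Potency (AC50) was obtained by fitting concentration-response curves with the Hill equation.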

[9] = Cell Viability - LYMP2-009 (AID 968); conditions: LYMP2-009 lymphoblastoid cell viability; series mostly up to 92.2 µM; further: nearly all actives have a fitted effect of over 55% in size
[10] = Cell Viability - LYMP2-011 (AID 969); conditions: LYMP2-011 lymphoblastoid cells viability; series mostly up to 92.2 µM; further: nearly all actives have a fitted effect of over 60% in size
How it was run: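 Cells seeded at 2500 per well rest 5 hr before compound addition, then incubate 24 hr at 37 C. CellTiter-Glo reagent is added for 30 min at room temperature before luminescence detection.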

Measured: outcome

C=CCNC(N)=S
inactive: all assays above

O=C1C(c2[nH]c3ccccc3c2O)=Nc2ccccc21
inactive: all assays above

CC(=O)Nc1cccc(O)c1
inactive: all assays above

CC(=O)Nc1ccc(C(=O)O)cc1
inactive: all assays above

CCCCCCCC(=O)OCC(COC(=O)CCCCCCC)OC(=O)CCCCCCC
inactive: all assays above

FC(F)(F)C(Cl)Br (configuration not stated)
inactive: all assays above

CC(=O)Nc1ccccc1
inactive: all assays above

Cc1cc(=O)[nH]c(=S)[nH]1
inactive: all assays above

CC(=O)OCC(COC(C)=O)OC(C)=O
inactive: all assays above

COc1ccc(O)cc1
inactive: all assays above

O=C1c2cccc(O)c2C(=O)c2c(O)cccc21
not listed: [6] | [10]
inactive: all other assays above

Cc1cc(C)nc(NS(=O)(=O)c2ccc(N)cc2)n1
inactive: all assays above

CCCC(O)C(CC)CO (configuration not stated)
inactive: all assays above

O=C(O)CCCCC1CCSS1 (configuration not stated)
inactive: all assays above

CCCCCC(N)=O
inactive: all assays above

CC(=O)NS(=O)(=O)c1ccc(N)cc1
inactive: all assays above

O=C(c1ccccc1)C(O)c1ccccc1 (configuration not stated)
inactive: all assays above

CCCCOC(=O)c1ccc(N)cc1
inactive: all assays above

Cc1c(N(C)C)c(=O)n(-c2ccccc2)n1C
not listed: [1]
inactive: all other assays above

CCN(CC)C(=O)c1cccc(C)c1
inactive: all assays above

CC1CC(OC(=O)c2ccccc2O)CC(C)(C)C1 (configuration not stated)
inactive: all assays above

Nc1ccc(S(=O)(=O)c2ccc(N)cc2)cc1
inactive: all assays above

Reference: PubChem BioAssay (NCATS)
